Results from PubChem BioAssay AID2014 (Sanford-Burnham Center for Chemical Genomics, 2009).
Screen size: about 290,000 compounds; about 3,000 (1%) were called active. The rule behind the calls is not given here. Many of the other results were omitted from the sample, so actives are more common in it than they were.

Target: Polyadenylate-binding protein 1 (Homo sapiens) (UniProt P11940)
Test: blockers of PABP interaction with poly(A) – biochemical, fluorescence polarization, uHTS, primary screen (AID 2014);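 note: calls also rest on retests at 20 µM and on dose response follow-up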
Details: PABP-poly(A) RNA binding, stronger effect = higher value

Sequence of Polyadenylate-binding protein 1 (Homo sapiens) (P11940 whole entry, looked up): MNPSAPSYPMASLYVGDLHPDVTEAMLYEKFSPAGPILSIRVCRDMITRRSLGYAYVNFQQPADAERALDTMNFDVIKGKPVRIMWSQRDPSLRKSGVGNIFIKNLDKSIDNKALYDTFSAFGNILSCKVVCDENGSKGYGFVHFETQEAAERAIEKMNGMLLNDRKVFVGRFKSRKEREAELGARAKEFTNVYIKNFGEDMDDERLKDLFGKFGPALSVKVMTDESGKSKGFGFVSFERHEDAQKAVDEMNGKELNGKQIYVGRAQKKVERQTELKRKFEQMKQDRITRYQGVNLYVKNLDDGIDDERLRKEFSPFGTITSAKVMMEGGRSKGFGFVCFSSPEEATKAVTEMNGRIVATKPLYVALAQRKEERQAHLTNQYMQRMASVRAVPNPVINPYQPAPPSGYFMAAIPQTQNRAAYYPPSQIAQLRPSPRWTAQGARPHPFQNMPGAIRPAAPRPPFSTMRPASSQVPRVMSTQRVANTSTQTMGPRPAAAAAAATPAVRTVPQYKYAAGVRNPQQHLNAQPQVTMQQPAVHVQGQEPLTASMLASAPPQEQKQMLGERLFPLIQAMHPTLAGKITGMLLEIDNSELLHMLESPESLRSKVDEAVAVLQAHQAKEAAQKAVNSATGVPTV

Row | SMILES | inhibition (at 35 µM) | inhibition (confirmation repeats, at 20 µM) [%]
1 | CCOc1ccc(-n2c(O)c(/C=N/Nc3nc(C)cc(C)n3)c3ccccc3c2=O)cc1 | 9% (inactive) | –
2 | CC(=O)Nc1ccc(/C=N/Nc2ccc(C(=O)c3c(C)cc4ccccn34)cc2[N+](=O)[O-])cc1 | 9% (inactive) | –
3 | Cc1cc(Cl)c2oc(C(=O)NC(C)c3ccncn3)c(C)c2c1 (centres undefined) | -10% (inactive) | –
4 | CC(NC(=O)COc1cccnc1[N+](=O)[O-])c1ccc(Cl)cc1Cl (centres undefined) | 0.4% (inactive) | –
5 | Cc1ccc(S(=O)(=O)N(CC(O)CN2CCCCC2)c2cccc([N+](=O)[O-])c2)cc1 (centres undefined) | -2.5% (inactive) | –
6 | CCOC(=O)N1CCN(Cc2nc3cc(NC(=O)CC)ccc3n2CC)CC1 | 1.3% (inactive) | –
7 | CCCSc1nc(NCc2ccco2)c2c3c(sc2n1)COC(C)(CC)C3 (centres undefined) | 9.5% (inactive) | –
8 | CC1CCN(S(=O)(=O)c2ccc3c(c2)n(C)c(=O)n3C)CC1 | -1.1% (inactive) | –
9 | COc1cc(CC(=O)NCc2cccs2)cc(OC)c1OC | -5.2% (inactive) | –
10 | COc1ccc([N+](=O)[O-])cc1N(CC(=O)Nc1ccccc1C(=O)N1CCOCC1)S(C)(=O)=O | -5.6% (inactive) | –
11 | CCCn1c(C)cc(/C=C(\C#N)C(=O)OCC(=O)Nc2cc(OC)c(OC)c(OC)c2)c1C | -0.7% (inactive) | –
12 | Cc1cc(O)c(C(=O)/C=C/c2c(F)c(F)c(F)c(F)c2F)c(=O)o1 | -2.1% (inactive) | –
13 | COCc1ccc(CN2CCC(Oc3ccc(C(=O)NCc4ccccn4)cc3)CC2)o1 | -1.3% (inactive) | –
14 | Cc1nc2ccccc2c(=O)n1Cc1ccc([N+](=O)[O-])cc1 | -8.9% (inactive) | –
15 | c1ccc(CSc2nnc(-c3ccco3)c(-c3ccco3)n2)cc1 | 74.8% (active) | –
16 | C[C@H]1[C@H]2c3nc4ccccc4n3C[C@H]1ON2C1CCCCC1 | -0.1% (inactive) | –
17 | O=C(c1ccc(CS(=O)(=O)c2ccccc2)o1)N1CCN(c2ccccc2)CC1 | 28.3% (active) | 62.1
18 | Cc1cccc(N=C2NC(=O)/C(=C/c3cn(C)c4ccccc34)S2)c1 | -3.5% (inactive) | –
19 | Cc1ccc(NC(=O)Cc2nnc(SCC(=O)Nc3nncs3)n2C)cc1 | -10.3% (inactive) | –
20 | CC(=O)OCc1cc2cc(C)ccc2[nH]c1=O | 9.2% (inactive) | –

Row | SMILES | inhibition (at 35 µM) | inhibition (confirmation repeats, at 20 µM) [%]
21 | Cc1ccc2cc(C)c(N3CCN(c4ccc(F)cc4)CC3)nc2c1 | -13.2% (inactive) | –
22 | COc1ccccc1OCCCC(=O)Nc1ccc2c(c1)OCCO2 | 3.8% (inactive) | –
23 | CN(C)CCCn1c(=O)n(Cc2ccccc2)c(=O)c2c3c(sc21)CCCCC3 | -5.5% (inactive) | –
24 | Cc1ccc(-n2c(C)cc(/C=N/Nc3ccc([N+](=O)[O-])cn3)c2C)c(C)c1 | 10.5% (inactive) | –
25 | O=C(c1ccco1)N1CCN(Cc2cccc(C(F)(F)F)c2)CC1 | 6.5% (inactive) | –
26 | CSc1nnc(SCc2nc3sc(C(=O)O)c(C)c3c(=O)[nH]2)s1 | 52.9% (active) | –
27 | COCCCNC(=O)Cc1ccc(-n2c(C)nc3cccnc32)cc1 | 36% (inactive) | 12
28 | Cc1cc([N+](=O)[O-])ccc1NC(=O)C1CCCO1 (centres undefined) | -5.5% (inactive) | –
29 | Cc1onc(C(=O)Nc2ccc3c(c2)OCO3)c1[N+](=O)[O-] | 1.4% (inactive) | –
30 | CCC(C)Cn1c(O)cc2nn(-c3nc4ccccc4s3)c(=O)c-2c1C (centres undefined) | 68.7% (active) | –
31 | Cc1ccc(S(=O)(=O)N2CC(C)N(S(C)(=O)=O)C2)cc1 (centres undefined) | 2% (inactive) | –
32 | Oc1ccc(N=Cc2sc3ccccc3c2Cl)cc1 | -14% (active) | 68.6
33 | CNc1nc(-c2ccccc2)cc(-c2ccccc2)n1 | 4.7% (inactive) | –
34 | COc1ccc(-c2cc(C(=O)N(C)Cc3ccc(OC)c(OC)c3OC)c3ccccc3n2)cc1OC | 48% (inactive) | –
35 | COc1ccc(-c2nn(-c3ccccc3)cc2/C=C2/SC(=S)N(CCCC(=O)O)C2=O)c(C)c1 | 4.8% (inactive) | –
36 | CN1/C(=c2/s/c(=C3/C(=O)N(c4ccccc4)NC3=Nc3ccccc3)n(C)c2=O)C(C)(C)c2ccccc21 | 79.2% (active) | –
37 | CCN(CCCNC(=O)c1ccc2c(c1)NC(=O)CN2C)c1cccc(C)c1 | 0.9% (inactive) | –
38 | Cc1ccc(CCCOC(=O)C[N+]2(C)CCCCC2)cc1 | 50.6% (active) | –
39 | CNS(=O)(=O)c1cccc(C(=O)NCC2CCCCC2)c1 | 1% (inactive) | –
40 | COc1ccc2c(C)c(CCC(=O)NC3CC3)c(=O)oc2c1C | 11.8% (inactive) | –

Row | SMILES | inhibition (at 35 µM) | inhibition (confirmation repeats, at 20 µM) [%]
41 | O=C(NNS(=O)(=O)c1ccccc1)c1cnn(-c2ccc(Cl)cc2)c1C(F)(F)F | 11.5% (active) | 102
42 | O=C(NCCc1nnc2ccc(SCC(=O)N3CCOCC3)nn12)c1ccccc1 | 6.6% (inactive) | –
43 | CC1CCN(S(=O)(=O)c2ccc3[nH]c(=O)ccc3c2)CC1 | -3.1% (inactive) | –
44 | CCCCOC(=O)c1[nH]c(C)c(C(=O)OC)c1C | -3.8% (inactive) | –
45 | CCn1nnnc1SCC(=O)Nc1ccc(N(C)C)cc1 | 1.4% (inactive) | –
46 | C/C(=N\NC(=O)COc1ccc(C)cc1[N+](=O)[O-])c1ccc2c(c1)OCCO2 | 3.8% (inactive) | –
47 | CCOC(=O)C(Cc1ccccc1)NC(=O)CCC(=O)c1ccc(OC)cc1 (centres undefined) | -2.7% (inactive) | –
48 | CC(C)[C@@H](C(=O)O)N(Cc1cccc(CN([C@H](C(=O)O)C(C)C)S(C)(=O)=O)c1)S(C)(=O)=O | 4.8% (inactive) | –
49 | O=C(NCCCc1ccccc1)c1cc(COc2c(F)cccc2F)on1 | -3.7% (inactive) | –
50 | Cn1c(-c2ccco2)nc2cc3ccccc3cc21 | 4% (inactive) | –
51 | CN1/C(=C\C(=O)c2oc3ccccc3c2N)C(C)(C)c2ccccc21 | 15.4% (inactive) | –
52 | CCc1ccc(CNC(=O)C2CCN(c3nnc(C)c4c(C)n(-c5ccc(C)cc5)nc34)CC2)cc1 | -22.4% (inactive) | –
53 | O=C(c1cc(=O)c2ccccc2o1)N1CCN(c2ccccc2)CC1 | 4.7% (inactive) | –
54 | COCC(C)n1c(C)cc(C(=O)COc2ccc(C)nc2[N+](=O)[O-])c1C (centres undefined) | -2.1% (active) | 57.1
55 | CCOc1cc(CN2CCCC(CO)(Cc3ccc(F)cc3F)C2)ccc1OC (centres undefined) | 4.9% (inactive) | –
56 | CCSc1nc(O)c(C(c2cccc(OC)c2)c2c(O)nc(SCC)[nH]c2=O)c(=O)[nH]1 | 8.4% (inactive) | –
57 | CC[C@H]1CN2CCc3cc(OC)c(OC)cc3[C@@H]2C[C@@H]1C[C@H]1NCCc2cc(OC)c(OC)cc21 | 1.5% (inactive) | –
58 | O=S1(=O)CCN(Cc2ccccc2Cl)CC1 | 33.1% (active) | 64.5
